This is part of a sample that, as a whole, favours compounds with a hit. Of some 79,000 tested, about 15% had one in any assay. Calls of active or inactive are those of the source. No stated cut-off is given here; in the data, active means growth inhibition above about 70%; inactive means the rest.
Columns and labels:
[1] = NCI Yeast Anticancer Drug Screen. Data for the rad52 strain (AID 147);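 further: 0% = growth of vehicle-treated control cultures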; details: S. cerevisiae rad52 mutant growth inhibition, active compounds read high
Procedure, shortened: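 Read-out: growth inhibition versus vehicle-treated controls. Cells were a DNA repair-deficient yeast strain treated with compounds.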

[2] = NCI Yeast Anticancer Drug Screen. Data for the wt1 strain (AID 149);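 further: 0% = growth of vehicle-treated wt1 cultures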; details: S. cerevisiae wt1 strain (SPY 50644) growth inhibition, active compounds read high
Procedure, shortened: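 Yeast wt1 strain exposed to compounds; growth inhibition measured relative to vehicle-treated controls.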

[3] = NCI Yeast Anticancer Drug Screen. Data for the rad50EPP+ strain (AID 151);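 further: 0% = growth of vehicle-treated control cultures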; details: S. cerevisiae rad50 mutant strain, active compounds read high
Procedure, shortened: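 Growth inhibition read against vehicle controls in rad50EPP+ yeast, a strain altered in DNA damage repair, after compound exposure.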

[4] = NCI Yeast Anticancer Drug Screen. Data for the mgt1 strain (AID 153); details: S. cerevisiae mgt1 mutant growth inhibition, active compounds read high
Procedure, shortened: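 mgt1 yeast grown with test compound; read-out is growth inhibition versus vehicle-treated cultures.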

[5] = NCI Yeast Anticancer Drug Screen. Data for the rad50 strain (AID 155);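 further: 0% = growth of vehicle-only cultures of the same strain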; details: S. cerevisiae rad50 strain growth inhibition, active compounds read high
Procedure, shortened: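 Yeast carrying a defined DNA repair defect were exposed to test compounds, and growth was compared with vehicle-treated controls to give percent inhibition.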

[6] = NCI Yeast Anticancer Drug Screen. Data for the mec2-1 strain (AID 157); details: S. cerevisiae mec2-1 strain, active compounds read high
Procedure, shortened: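 Yeast mec2-1 mutant treated with compound. Readout: growth inhibition vs vehicle controls.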

[7] = NCI Yeast Anticancer Drug Screen. Data for the sgs1 mgt1 strain (AID 161);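 further: 0% = growth of cultures given vehicle only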; details: S. cerevisiae sgs1 mgt1 strain, active compounds read high
Procedure, shortened: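 Mutant yeast exposed to compound; growth scored against vehicle-only wells.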

[8] = NCI Yeast Anticancer Drug Screen. Data for the cln2 rad14 strain (AID 165);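 further: 0% = growth equal to vehicle treated cultures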; details: S. cerevisiae cln2 rad14 strain, active compounds read high
Procedure, shortened: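 cln2 rad14 yeast strain; compound exposure; growth inhibition read vs vehicle controls.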

[9] = NCI Yeast Anticancer Drug Screen. Data for the bub3 strain (AID 167); details: S. cerevisiae bub3 mutant strain, active compounds read high
Procedure, shortened: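 Compounds were applied to a genetically altered yeast strain carrying a cell-cycle control defect. Growth inhibition was scored against vehicle-treated controls.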

[10] = NCI Yeast Anticancer Drug Screen. Data for the wt2 strain (AID 169);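 further: 0% = growth of vehicle-treated yeast cultures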; details: S. cerevisiae wt2 strain growth inhibition, active compounds read high
Procedure, shortened: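 Read-out: growth inhibition versus vehicle-treated control cultures after compound exposure of the yeast strain.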

[11] = NCI Yeast Anticancer Drug Screen. Data for the mlh1 strain (AID 171);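 further: 0% = growth of vehicle-treated control cultures of the same strain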; details: S. cerevisiae mlh1 strain growth inhibition, active compounds read high
Procedure, shortened: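 Read-out: growth inhibition versus vehicle controls. Strain: engineered yeast with a defined DNA repair or cell cycle defect, compound-treated.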

[12] = NCI Yeast Anticancer Drug Screen. Data for the sgs1 strain (AID 173);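 further: 0% = growth of vehicle-only control cultures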; details: S. cerevisiae sgs1 mutant, active compounds read high
Procedure, shortened: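 Read-out: yeast growth inhibition relative to vehicle controls, following compound exposure of a strain with a defined DNA repair/cell cycle alteration.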

[13] = NCI Yeast Anticancer Drug Screen. Data for the mlh1 rad18 strain (AID 175); details: S. cerevisiae mlh1 rad18 strain growth inhibition, active compounds read high
Procedure, shortened: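 Yeast w/ defined DNA-repair lesions; compound exposure; growth vs vehicle controls → % inhibition.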

[14] = NCI Yeast Anticancer Drug Screen. Data for the rad18 strain (AID 177); details: S. cerevisiae rad18 mutant growth inhibition, active compounds read high
Procedure, shortened: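 Readout: growth inhibition vs vehicle controls. Cells: genetically altered yeast strain, DNA repair defect.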

[15] = NCI Yeast Anticancer Drug Screen. Data for the CLN2oe strain (AID 163);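 further: 0% = growth of vehicle-only control cultures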; details: S. cerevisiae CLN2oe strain, active compounds read high
Procedure, shortened: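 Read-out: yeast growth inhibition, expressed relative to vehicle-only controls. The strain bears an engineered cell-cycle alteration.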

[16] = at 5.0 µM (retest, dose inferred, filed as 0.5)
[17] = at 50.0 µM (retest, dose inferred, filed as 5.0)

Measured: growth inhibition

CCN(CC)CC(O)c1ccc2ccc3ccccc3c2c1 (centres undefined)
active: [5]; at 50.0 µM 70.9% | [9]; [17] 71%
inactive: [1]; at 1.2 µM 3% | [1]; at 3.7 µM 7% | [1]; at 11.0 µM 14% | [1]; at 33.0 µM 14% | [1]; at 100.0 µM 46% | [2]; at 1.2 µM 4% | [2]; at 3.7 µM 10% | [2]; at 11.0 µM 18% | [2]; at 33.0 µM 16% | [2]; at 100.0 µM 19% | [3]; at 1.2 µM -1% | [3]; at 3.7 µM 1% | [3]; at 11.0 µM 2% | [3]; at 33.0 µM -1% | [3]; at 100.0 µM -11% | [4]; at 1.2 µM 2% | [4]; at 3.7 µM 4% | [4]; at 11.0 µM 6% | [4]; at 33.0 µM 21% | [4]; at 100.0 µM 59% | [5]; at 1.2 µM 6% | [5]; at 3.7 µM 10% | [5]; [16] -1% | [5]; at 11.0 µM 15% | [5]; at 33.0 µM 10% | [5]; [17] 52% | [5]; at 100.0 µM 39% | [6]; at 1.2 µM 3% | [6]; at 3.7 µM 7% | [6]; [16] 15% | [6]; at 11.0 µM 11% | [6]; at 33.0 µM 15% | [6]; [17] 20% | [6]; at 50.0 µM 37.4% | [6]; at 100.0 µM 33% | [7]; [16] 16% | [7]; [17] 7% | [7]; at 50.0 µM 42.7% | [8]; [16] -22% | [8]; [17] -22% | [8]; at 50.0 µM 32% | [9]; at 1.2 µM 1% | [9]; at 3.7 µM 4% | [9]; [16] 10% | [9]; at 11.0 µM -20% | [9]; at 33.0 µM 43% | [9]; at 50.0 µM 65.2% | [9]; at 100.0 µM 45% | [10]; at 1.2 µM 2% | [10]; at 3.7 µM 8% | [10]; at 11.0 µM 17% | [10]; at 33.0 µM 21% | [10]; at 100.0 µM 36% | [11]; at 1.2 µM 8% | [11]; at 3.7 µM 8% | [11]; at 11.0 µM 16% | [11]; at 33.0 µM 16% | [11]; at 100.0 µM 40% | [12]; at 1.2 µM 8% | [12]; at 3.7 µM 17% | [12]; at 11.0 µM 34% | [12]; at 33.0 µM 48% | [12]; at 100.0 µM 64% | [13]; [16] 3% | [13]; [17] 19% | [13]; at 50.0 µM 51.1% | [14]; at 1.2 µM 17% | [14]; at 3.7 µM 22% | [14]; at 11.0 µM 27% | [14]; at 33.0 µM 38% | [14]; at 100.0 µM 59%

O=C(N=Nc1ccccc1Cl)NNc1ccccc1Cl
inactive: [1]; at 1.2 µM 25% | [1]; at 3.7 µM 19% | [1]; at 11.0 µM 13% | [1]; at 33.0 µM 28% | [1]; at 100.0 µM 26% | [2]; at 1.2 µM 4% | [2]; at 3.7 µM 2% | [2]; at 11.0 µM 0% | [2]; at 33.0 µM 5% | [2]; at 100.0 µM 6% | [3]; at 1.2 µM 17% | [3]; at 3.7 µM 19% | [3]; at 11.0 µM 26% | [3]; at 33.0 µM 39% | [3]; at 100.0 µM 20% | [4]; at 1.2 µM -5% | [4]; at 3.7 µM -5% | [4]; at 11.0 µM 3% | [4]; at 33.0 µM -18% | [4]; at 100.0 µM -2% | [5]; at 1.2 µM 8% | [5]; at 3.7 µM 8% | [5]; [16] -15% | [5]; at 11.0 µM -15% | [5]; at 33.0 µM 14% | [5]; [17] 16% | [5]; at 50.0 µM 44.5% | [5]; at 100.0 µM 13% | [6]; at 1.2 µM -1% | [6]; at 3.7 µM 1% | [6]; [16] -15% | [6]; at 11.0 µM 7% | [6]; at 33.0 µM 6% | [6]; [17] 38% | [6]; at 50.0 µM 21.1% | [6]; at 100.0 µM 12% | [7]; [16] -18% | [7]; [17] 8% | [7]; at 50.0 µM 26.8% | [8]; [16] -25% | [8]; [17] 45% | [8]; at 50.0 µM 47.1% | [9]; at 1.2 µM 2% | [9]; at 3.7 µM 18% | [9]; [16] -40% | [9]; at 11.0 µM 13% | [9]; at 33.0 µM 15% | [9]; [17] 69% | [9]; at 50.0 µM 49.1% | [9]; at 100.0 µM 11% | [10]; at 1.2 µM 0% | [10]; at 3.7 µM 0% | [10]; at 11.0 µM 3% | [10]; at 33.0 µM 7% | [10]; at 100.0 µM 8% | [11]; at 1.2 µM 0% | [11]; at 3.7 µM -4% | [11]; at 11.0 µM 2% | [11]; at 33.0 µM 5% | [11]; at 100.0 µM 4% | [12]; at 1.2 µM 9% | [12]; at 3.7 µM 5% | [12]; at 11.0 µM 9% | [12]; at 33.0 µM 21% | [12]; at 100.0 µM 19% | [13]; [16] -7% | [13]; [17] 41% | [13]; at 50.0 µM 21.6% | [14]; at 1.2 µM 16% | [14]; at 3.7 µM 13% | [14]; at 11.0 µM 8% | [14]; at 33.0 µM 3% | [14]; at 100.0 µM 7%

CC(C)C1=CC2=C[C@H](O)[C@H]3C(C)(C)CCC[C@]3(C)C2=C(O)C1=O
inactive: [1]; at 1.2 µM 7% | [1]; at 3.7 µM 38% | [2]; at 1.2 µM -3% | [2]; at 3.7 µM 13% | [3]; at 1.2 µM 0% | [3]; at 3.7 µM 19% | [3]; at 11.0 µM 69% | [4]; at 1.2 µM -3% | [4]; at 3.7 µM -7% | [5]; at 1.2 µM -6% | [5]; at 3.7 µM 13% | [5]; [16] 29% | [6]; at 1.2 µM -3% | [6]; at 3.7 µM -1% | [6]; [16] 54% | [7]; [16] 68% | [15]; at 1.2 µM -4% | [15]; at 3.7 µM 4% | [8]; [16] 8% | [9]; at 1.2 µM 2% | [9]; at 3.7 µM 9% | [9]; [16] 41% | [10]; at 1.2 µM 15% | [10]; at 3.7 µM 57% | [11]; at 1.2 µM -13% | [11]; at 3.7 µM 23% | [12]; at 1.2 µM 8% | [12]; at 3.7 µM 15% | [13]; [16] 62% | [14]; at 1.2 µM -6% | [14]; at 3.7 µM 27%
active: [1]; at 11.0 µM 99% | [1]; at 33.0 µM 99% | [1]; at 100.0 µM 94% | [2]; at 11.0 µM 99% | [2]; at 33.0 µM 99% | [2]; at 100.0 µM 94% | [3]; at 33.0 µM 97% | [3]; at 100.0 µM 94% | [4]; at 11.0 µM 99% | [4]; at 33.0 µM 99% | [4]; at 100.0 µM 95% | [5]; at 11.0 µM 98% | [5]; at 33.0 µM 98% | [5]; [17] 98% | [5]; at 50.0 µM 92.8% | [5]; at 100.0 µM 93% | [6]; at 11.0 µM 95% | [6]; at 33.0 µM 99% | [6]; [17] 99% | [6]; at 50.0 µM 93.5% | [6]; at 100.0 µM 96% | [7]; [17] 98% | [7]; at 50.0 µM 93.3% | [15]; at 11.0 µM 76% | [15]; at 33.0 µM 99% | [15]; at 100.0 µM 95% | [8]; [17] 98% | [8]; at 50.0 µM 91.5% | [9]; at 11.0 µM 79% | [9]; at 33.0 µM 99% | [9]; [17] 98% | [9]; at 50.0 µM 92.3% | [9]; at 100.0 µM 96% | [10]; at 11.0 µM 99% | [10]; at 33.0 µM 98% | [10]; at 100.0 µM 96% | [11]; at 11.0 µM 99% | [11]; at 33.0 µM 99% | [11]; at 100.0 µM 94% | [12]; at 11.0 µM 99% | [12]; at 33.0 µM 98% | [12]; at 100.0 µM 95% | [13]; [17] 98% | [13]; at 50.0 µM 92.3% | [14]; at 11.0 µM 99% | [14]; at 33.0 µM 99% | [14]; at 100.0 µM 92%
